Assay outcomes deposited in PubChem BioAssay by The Scripps Research Institute Molecular Screening Center.
The list is not random: actives were taken first. Their share in the collection is about 3.5%.
GPR151 ag = human GPR151 activation | Q8TDV0 | activation, % at 11.2 µM | PathHunter beta-arrestin GPR151 cells, luminescence | 650,000 compounds, 1% hits; in the data active = activation above about 4.9%
TEAD-YAP block = TEAD-YAP interaction inhibition | 640,000 compounds, 1.4% hits | inhibition, % at 9.12 µM | HEK-TIYL cells, TEAD-Gal4/YAP UAS-luciferase luminescence; in the data active = inhibition above about 32%
FBW7 act = activators of human E3 ligase FBW7; Q969H0; AlphaScreen FBW7–phospho-cyclin E peptide binding, activator screen; normalized activity (activation), % at 26.1 µM; 650,000 compounds, 0.13% hits; in the data active = normalized activity above about 1.9%;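 note: purified mutant Fbw7 with reduced substrate affinity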
MITF inh = blocks human microphthalmia-associated transcription factor. O75030. AlphaScreen MITF homodimerization, bead proximity signal. inhibition, % at 2.6 µM. 650,000 compounds, 0.91% hits; in the data active = inhibition above about 50%
Target sequence (O75030 whole entry, looked up): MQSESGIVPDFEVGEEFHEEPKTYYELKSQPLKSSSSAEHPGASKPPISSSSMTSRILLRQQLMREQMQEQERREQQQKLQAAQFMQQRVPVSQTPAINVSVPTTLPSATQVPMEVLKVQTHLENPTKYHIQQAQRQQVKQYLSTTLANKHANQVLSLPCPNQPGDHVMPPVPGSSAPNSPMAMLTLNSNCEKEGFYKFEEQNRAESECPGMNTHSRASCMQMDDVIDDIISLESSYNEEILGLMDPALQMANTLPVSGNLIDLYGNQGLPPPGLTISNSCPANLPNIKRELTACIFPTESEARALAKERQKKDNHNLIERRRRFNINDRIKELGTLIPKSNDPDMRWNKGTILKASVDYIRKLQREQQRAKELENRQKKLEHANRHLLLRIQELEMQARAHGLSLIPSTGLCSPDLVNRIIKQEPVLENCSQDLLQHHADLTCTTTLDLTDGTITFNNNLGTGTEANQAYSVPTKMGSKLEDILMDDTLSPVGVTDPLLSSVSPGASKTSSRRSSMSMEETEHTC
GPR151 conf act = human GPR151 activation, confirmation screen. shares compounds with GPR151 ag. GPR151 PathHunter beta-arrestin cells, luminescence, 90 min; % of EA-reagent control over plate median. activation, % at 11.2 µM. 6,700 tested, under 10 active. AID 1508609;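 active = mean percent activation across replicates above the confirmation screen cutoff of 4.91%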
GPR119 ag = activates human GPR119 in a GPR151 counter-screen. shares compounds with GPR151 ag. GPR119 PathHunter beta-arrestin cells, luminescence, 90 min; 0 = compound-well median, 100 = enzyme-acceptor control. activation, % at 11.2 µM. 6,700 compounds, 0.3% hits. AID 1508611;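 active = mean percent activation in the counterscreen above 29.09%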;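 note: counterscreen on off-target GPR119 to flag nonselective hits from the GPR151 activator screen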
A number is an active result; – = inactive; · = not tested or not shown; ! = a repeat was not active.

SMILES	GPR151 ag	TEAD-YAP block	FBW7 act	MITF inh	GPR151 conf act	GPR119 ag
O=C(Nc1cc(O)cc([N+](=O)[O-])c1)c1nn2c(C(F)(F)F)cc(-c3ccccc3)nc2c1Cl	–	–	–	–	·	·
O=C(NCC1CCC2(CCN(C(=O)c3ccncc3)CC2)O1)c1ccc2[nH]ccc2c1 (stereo not given)	8.0	–	–	–	–	–
O=C1NC(=S)NC(=O)C1=Cc1ccc(-c2ccc(N3CCCCC3)c([N+](=O)[O-])c2)o1	12	–	–	–	–	–
Nc1nc(SCC(=O)NCc2ccccc2)[nH]c(=O)c1-c1ccccc1	6.8	–	–	–	–	–
CCc1ccc[n+](-c2[nH]c(=O)sc2/C=N/NC(=O)c2ccncc2)c1	–	–	–	–	·	·
CCc1ccc(C2=NN(CCC(=O)NCC(OC)OC)C(=O)CC2)cc1	–	–	–	–	·	·
COc1ccc2o/c(=N\c3sc4c(c3C(N)=O)CCCC4)c(C(=O)Nc3ccccc3F)cc2c1	–	–	–	–	·	·
COc1c(C)cc(C(=O)C2CCCN(S(=O)(=O)c3c(C)nn(C)c3Cl)C2)cc1C (stereo not given)	8.7	–	–	–	–	–
O=C(Cc1ccccc1)Nc1ccccc1C(=O)NCc1ccccc1	–	–	–	–	·	·
Cc1ccccc1CSCCNS(=O)(=O)c1ccccc1[N+](=O)[O-]	5.9	–	–	–	–	–
CCN1CCN(C(=O)NCc2noc3ccc(C)cc23)CC1	–	–	–	–	·	·
CCN1CCc2c(sc(NC(=O)C(C)C)c2C(N)=O)C1	–	–	–	–	·	·
O=C(CCCn1c(=O)c2cccn2c2cccnc21)NC1CCN(Cc2ccccc2)CC1	5.8	–	–	–	–	–
CCN1CCN(C(=O)C2c3ccccc3C(=O)N(Cc3ccc(F)cc3)C2c2ccc(OC)cc2)CC1 (stereo not given)	–	–	–	–	·	·
Cc1ccnc(NS(=O)(=O)c2ccc([N+](=O)[O-])cc2)n1	7.5	–	–	–	–	–
Cc1cc(SCc2ccccc2Cl)nc(=O)[nH]1	7.6	–	–	–	–	–
CCCCNC(=O)NS(=O)(=O)c1ccc(C)cc1	6.1!	–	–	–	–	–
NC(=O)c1ccc2nc(N3CCN(c4ccccn4)CC3)sc2c1	8.1	–	–	–	–	–
CCOC(=O)c1c(Cl)nc(Cl)c(Cl)c1Nc1cccc(C)c1	–	–	–	–	·	·
COc1ccc2nc(NC(=O)c3sc4ccccc4c3Cl)sc2c1	–	–	–	–	·	·
O=C(CSc1nnnn1-c1ccc(F)cc1)NCc1ccccc1C(=O)O	10	–	–	–	–	–
CCc1ccc(/C=C2/SC(=S)N(CCS(=O)(=O)O)C2=O)cc1	–	–	–	–	·	·
Cc1ccc(NC(=O)CN(c2ccc3c(c2)OCO3)S(C)(=O)=O)cc1Cl	5.1	–	–	–	–	–
Cc1ccc2c(NC(=O)c3ccc(Cl)cc3)noc2n1	7.1	–	–	–	–	–
CN(C)S(=O)(=O)c1ccc(-c2cn3ccccc3n2)cc1	–	–	–	–	·	·
SMILES	GPR151 ag	TEAD-YAP block	FBW7 act	MITF inh	GPR151 conf act	GPR119 ag
NS(=O)(=O)c1ccc(NC(=O)Nc2ccc(Cl)cc2Cl)cc1	–	–	–	–	·	·
COc1ccc(-n2c(C)nc3cc(C(=O)NCc4ccccc4OC)ccc32)cc1	–	–	–	–	·	·
CCOC(=O)c1ccccc1NC(=O)CN(c1ccccc1OCC)S(C)(=O)=O	–	–	–	–	·	·
CC(C)c1ccc(N(CC(=O)NCCSc2ccccc2)S(C)(=O)=O)cc1	21	–	–	–	–	–
CC(=O)Nc1ccccc1OC(F)F	7.1	–	–	–	–	–
Cc1cc2ccccc2cc1Cn1c(-n2ccnc2)nc2c1c(=O)n(C)c(=O)n2C	–	–	–	–	·	·
C=CCN1C(=O)/C(=C\c2ccc(O)cc2)SC1=Nc1ccccc1	–	–	–	–	·	·
COc1ccc(-c2noc(CC(=O)N3CCCCC3C)n2)cc1 (stereo not given)	–	–	–	–	·	·
CCOC(=O)c1cnc2ccc(OCC)cc2c1Nc1cc(OC)c(OC)c(OC)c1	–	–	–	–	·	·
O=C(Cn1ccc([N+](=O)[O-])n1)NCc1cccnc1	8.9	–	–	–	–	–
CCOc1ccc(C2C(C#N)=C(N)Oc3c2c(C)nn3-c2ccccc2)cc1OC (stereo not given)	6.4	–	–	–	–	–
Nc1ccccc1SC1CC(=O)N(Cc2ccccc2)C1=O (stereo not given)	7.1	–	–	–	–	–
CCOC(=O)c1cc(C)sc1NC(=O)c1cc(-c2ccc(CC(C)C)cc2)nc2ccccc12	–	–	–	–	·	·
O=C(N/N=C/c1ccc(Br)cc1)C1CC(=O)N(c2ccc(F)cc2)C1 (stereo not given)	–	–	–	–	·	·
COc1cc([N+](=O)[O-])c(N2CCOCC2)c([N+](=O)[O-])c1OC	5.4	–	–	–	–	–
CCOc1c(C)cc(-c2ncccc2O)cc1C	–	–	–	–	·	·
C=CCOC(=O)c1c(C)oc2ccc(NS(=O)(=O)c3ccc(C)cc3)cc12	–	–	–	–	·	·
COC(=O)CN1C(=O)C2(OCCCO2)c2cc(C)ccc21	–	–	–	–	·	·
NC(=O)C1CCN(C(=O)c2ccc3nc(N4CCCCC4)sc3c2)CC1	12	–	–	–	–	–
Oc1ccc(CCNc2nc(N3CCN(Cc4ccc5c(c4)OCO5)CC3)nc3c2ncn3Cc2ccc(C(F)(F)F)cc2)cc1	–	–	–	–	·	·
O=C(NCCc1ccccc1)c1ccc(OC2CCN(C(=O)C3CC3)CC2)cc1	–	–	–	–	·	·
CCN(CC)C(=O)COc1cc2oc(=O)c(CC(=O)OC)c(C)c2cc1Cl	7.1	–	–	–	–	–
CN(Cc1ccn[nH]1)C(=O)c1cccc(OC2CCN(C(=O)C3CC3)CC2)c1	4.9	–	–	–	–	–
O=C1N(C2Cc3ccccc3C2)C[C@@H]2C[C@@H](c3ccc4nsnc4c3)N3CCC[C@@]123	9.4	–	–	–	–	–
O=C(Cn1ncn2nc(-c3cccs3)cc2c1=O)NC1CCN(Cc2ccccc2)CC1	13	–	–	–	–	–
O=C(NC1(C(F)(F)F)NC(=O)N(Cc2ccco2)C1=O)c1ccncc1 (stereo not given)	–	–	–	–	·	·
COc1ccc(-n2nc3cc(C)c(NC(=O)c4cccs4)cc3n2)cc1	5.1	–	–	–	–	–
CCOc1ccccc1NC(=O)CN1CCN(c2nccn2-c2ccc(C)cc2)CC1	8.0	–	–	–	–	–
CCCNc1nnnc2c1cnn2-c1ccccc1	–	–	–	–	·	·
COC(=O)C(=Cc1cc(OC)c(O)c([N+](=O)[O-])c1)C(=O)OC	5.7	–	–	–	–	–
